Assay results from PubChem BioAssay (NCATS).
Inconclusive results are not listed. Calls of active or inactive are those of the source. The call rests on the fitted dose curve; in most records, active means well fitted curve in the direction sought with a large enough effect; inconclusive means small, poorly fitted or top-dose-only effect, or another doubt; inactive means no such curve, though single readings can be large; an effect the other way counts as inactive or inconclusive.

Columns and labels:
[1] = Quantitative High-Throughput drug screen in 47 multiple myeloma cell lines against the NCATS MIPE library collection: FR4_PLB cell viability assay (AID 1918924; further: nearly all actives have a fitted effect of over 35% in size; further: potency means the concentration at half of the fitted maximal effect); settings: FR4_PLB myeloma cells viability, CellTiter-Glo ATP, 48 h; series mostly up to 45.8 µM
Procedure, shortened: (§1)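 Luminescent ATP measurement with CellTiter-Glo gives viability, scaled between DMSO-only wells (100%) and media-only wells (0%). Cells, 500 per well, faced library compounds for 48 hours at 37C.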

[2] = Quantitative High-Throughput drug screen in 47 multiple myeloma cell lines against the NCATS MIPE library collection: Delta47_JCRB cell viability assay (AID 1918925; further: nearly all actives have a fitted effect of over 45% in size; further: potency means the concentration at half of the fitted maximal effect); settings: Delta47 myeloma viability, CellTiter-Glo ATP, 48 h; series mostly up to 45.8 µM
Procedure, shortened: (§2)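 Relative luminescence from CellTiter-Glo served as the viability signal, referenced to DMSO-treated (100%) and cell-free medium (0%) controls. Treatment lasted 48 hours at 37C with 500 cells per well.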

[3] = Quantitative High-Throughput drug screen in 47 multiple myeloma cell lines against the NCATS MIPE library collection: AMO1_DSMZ cell viability assay (AID 1918927; further: nearly all actives have a fitted effect of over 30% in size; further: potency means the concentration at half of the fitted maximal effect); settings: AMO1 myeloma cells viability, CellTiter-Glo ATP luminescence, 48 h; series mostly up to 45.8 µM
Procedure, shortened: as §2

[4] = Quantitative High-Throughput drug screen in 47 multiple myeloma cell lines against the NCATS MIPE library collection: ARD_JJKsccE7 cell viability assay (AID 1918929; further: potency means the concentration at half of the fitted maximal effect); settings: ARD myeloma cell line viability, CellTiter-Glo, 48 h; series mostly up to 45.8 µM
Procedure, shortened: as §2

[5] = Quantitative High-Throughput drug screen in 47 multiple myeloma cell lines against the NCATS MIPE library collection: Karpas620_DSMZ cell viability assay (AID 1918959); settings: Karpas620 myeloma viability, CellTiter-Glo ATP luminescence, 48 h; series mostly up to 45.8 µM; further: nearly all actives have a fitted effect of over 30% in size; further: potency means the concentration at half of the fitted maximal effect
Procedure, shortened: as §1

[6] = Quantitative High-Throughput drug screen in 47 multiple myeloma cell lines against the NCATS MIPE library collection: KMM1_JCRB cell viability assay (AID 1918960); settings: KMM1 myeloma viability, CellTiter-Glo ATP luminescence, 48 h; series mostly up to 45.8 µM; further: nearly all actives have a fitted effect of over 30% in size; further: potency means the concentration at half of the fitted maximal effect
Procedure, shortened: (§3)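 ATP readout (CellTiter-Glo), 48 h drug incubation, 37 °C/5% CO2, 500 cells per well; normalisation to DMSO (100%) and media-only (0%) controls.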

[7] = Quantitative High-Throughput drug screen in 47 multiple myeloma cell lines against the NCATS MIPE library collection: JIM3_ECACC cell viability assay (AID 1918963; further: nearly all actives have a fitted effect of over 35% in size; further: potency means the concentration at half of the fitted maximal effect); settings: JIM3 myeloma viability, CellTiter-Glo ATP, 48 h; series mostly up to 45.8 µM
Procedure, shortened: as §1

[8] = Quantitative High-Throughput drug screen in 47 multiple myeloma cell lines against the NCATS MIPE library collection: JIM1_ECACC cell viability assay (AID 1918964; further: potency means the concentration at half of the fitted maximal effect); settings: JIM1 myeloma viability, CellTiter-Glo ATP luminescence, 48 h; series mostly up to 45.8 µM
Procedure, shortened: as §2

[9] = Quantitative High-Throughput drug screen in 47 multiple myeloma cell lines against the NCATS MIPE library collection: JJN3_DSMZ cell viability assay (AID 1918966; further: nearly all actives have a fitted effect of over 50% in size; further: potency means the concentration at half of the fitted maximal effect); settings: JJN3 myeloma cells viability, CellTiter-Glo ATP, 48 h; series mostly up to 45.8 µM
Procedure, shortened: as §2

[10] = Quantitative High-Throughput drug screen in 47 multiple myeloma cell lines against the NCATS MIPE library collection: H1112_PLB cell viability assay (AID 1918967; further: nearly all actives have a fitted effect of over 30% in size; further: potency means the concentration at half of the fitted maximal effect); settings: H1112 myeloma cells viability, ATP luminescence, 48 h; series mostly up to 45.8 µM
Procedure, shortened: as §2

[11] = Quantitative High-Throughput drug screen in 47 multiple myeloma cell lines against the NCATS MIPE library collection: Karpas25_ECACC cell viability assay (AID 1918968; further: nearly all actives have a fitted effect of over 35% in size; further: potency means the concentration at half of the fitted maximal effect); settings: Karpas25 myeloma viability, CellTiter-Glo ATP, 48 h; series mostly up to 45.8 µM
Procedure, shortened: as §2

[12] = Quantitative High-Throughput drug screen in 47 multiple myeloma cell lines against the NCATS MIPE library collection: KMS12BM_JCRB cell viability assay (AID 1918971); settings: KMS12BM myeloma viability, CellTiter-Glo ATP, 48 h; series mostly up to 45.8 µM; further: nearly all actives have a fitted effect of over 35% in size; further: potency means the concentration at half of the fitted maximal effect
Procedure, shortened: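 Myeloma cells (500 per well) were exposed to MIPE 4.0 compounds by pin transfer and incubated 48 hours at 37C, 5% CO2. Viability was read as ATP by CellTiter-Glo luminescence, normalised to DMSO (100%) and media-only (0%) wells.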

[13] = Quantitative High-Throughput drug screen in 47 multiple myeloma cell lines against the NCATS MIPE library collection: EJM_DSMZ cell viability assay (AID 1918926; further: nearly all actives have a fitted effect of over 30% in size; further: potency means the concentration at half of the fitted maximal effect); settings: EJM myeloma cell viability, CellTiter-Glo ATP, 48 h; series mostly up to 45.8 µM
Procedure, shortened: as §2

[14] = Quantitative High-Throughput drug screen in 47 multiple myeloma cell lines against the NCATS MIPE library collection: ARP1_JJKsccF8 cell viability assay (AID 1918928; further: nearly all actives have a fitted effect of over 40% in size; further: potency means the concentration at half of the fitted maximal effect); settings: ARP1 myeloma cells viability, CellTiter-Glo ATP, 48 h; series mostly up to 45.8 µM
Procedure, shortened: as §3

[15] = Quantitative High-Throughput drug screen in 47 multiple myeloma cell lines against the NCATS MIPE library collection: KHM11_PLB cell viability assay (AID 1918962); settings: KHM11 myeloma cell viability, CellTiter-Glo ATP luminescence, 48 h; series mostly up to 45.8 µM; further: nearly all actives have a fitted effect of over 35% in size; further: potency means the concentration at half of the fitted maximal effect
Procedure, shortened: as §1

[16] = Quantitative High-Throughput drug screen in 47 multiple myeloma cell lines against the NCATS MIPE library collection: INA6_PLB cell viability assay (AID 1918965; further: nearly all actives have a fitted effect of over 55% in size; further: potency means the concentration at half of the fitted maximal effect); settings: INA6 myeloma viability, CellTiter-Glo ATP luminescence, 48 h; series mostly up to 45.8 µM
Procedure, shortened: (§4)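 Steps: seed 500 cells per well; pin-transfer MIPE 4.0 library; incubate 48 h at 37C, 5% CO2, humidified; add CellTiter-Glo, 5 min room temperature; read luminescence.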

[17] = Quantitative High-Throughput drug screen in 47 multiple myeloma cell lines against the NCATS MIPE library collection: KMS27_JCRB cell viability assay (AID 1918970); settings: KMS27 myeloma cells, CellTiter-Glo ATP viability, 48 h; series mostly up to 45.8 µM; further: nearly all actives have a fitted effect of over 30% in size; further: potency means the concentration at half of the fitted maximal effect
Procedure, shortened: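 CellTiter-Glo luminescence after 48 h drug exposure at 37 °C; 500 cells/well, 1536-well format, pin-tool compound addition; DMSO = 100%, media-only = 0% viability.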

[18] = Quantitative High-Throughput drug screen in 47 multiple myeloma cell lines against the NCATS MIPE library collection: Karpas417_ECACC cell viability assay (AID 1918961); settings: Karpas417 myeloma viability, CellTiter-Glo ATP luminescence, 48 h; viability (% of DMSO): at 45.8 µM (top of the series) unless noted
Procedure, shortened: as §4

Measured: Potency

Oc1ccc(C2CNCCc3c2cc(O)c(O)c3Cl)cc1 (stereo unspecified)
active: [11] 5.9 µM
inactive: [1] | [2] | [3] | [4] | [5] | [6] | [7] | [8] | [9] | [10] | [12]

CCn1cc(C(=O)O)c(=O)c2cc(F)c(N3CCNC(C)C3)c(F)c21 (stereo unspecified)
inactive: [1] | [13] | [3] | [14] | [4] | [5] | [6] | [15] | [7] | [8] | [16] | [10] | [11] | [17] | [12]

CCn1c(-c2nonc2N)nc2cnc(Oc3cccc(NC(=O)c4ccc(OCCN5CCOCC5)cc4)c3)cc21
active: [1] 14.8 µM | [2] 8.33 µM | [3] 5.9 µM | [14] 18.7 µM | [4] 5.9 µM | [6] 7.43 µM | [7] 20.9 µM | [8] 5.9 µM | [16] 2.64 µM | [11] 2.35 µM | [17] 8.33 µM

NC(N)=NC(=O)c1nc(Cl)c(N)nc1N
active: [2] 8.33 µM | [3] 14.8 µM | [16] 5.26 µM | [10] 8.33 µM | [17] 14.8 µM
inactive: [13] | [14] | [5] | [7] | [12]

COc1ccc2nc(S(=O)Cc3ncc(C)c(OC)c3C)[nH]c2c1 (stereo unspecified)
active: [13] 18.7 µM
inactive: [1] | [14] | [7] | [11] | [12]

O=C(O)COCCN1CCN(C(c2ccccc2)c2ccc(Cl)cc2)CC1 (stereo unspecified)
active: [15] 7.43 µM
inactive: [1] | [4] | [5] | [6] | [9] | [10] | [11] | [12]

NCCCC(N)(C(=O)O)C(F)F (stereo unspecified)
active: [1] 16.6 µM | [7] 13.2 µM | [9] 20.9 µM | [11] 0.166 µM
inactive: [13] | [5] | [15] | [17] | [12]

O=c1ncn2nc(Sc3ccc(F)cc3F)ccc2c1-c1c(Cl)cccc1Cl
inactive: [1] | [7] | [8]
active: [3] 18.7 µM | [16] 4.18 µM | [11] 14.8 µM | [17] 18.7 µM | [12] 18.7 µM

C[C@]1(c2nc3c(C(N)=O)cccc3[nH]2)CCCN1
inactive: [1] | [14] | [4] | [5] | [6]
active: [15] 18.7 µM

CNC(=O)c1ccc(N2C(=S)N(c3ccc(C#N)c(C(F)(F)F)c3)C(=O)C2(C)C)cc1F
active: [6] 9.35 µM | [11] 18.7 µM
inactive: [1] | [14] | [15] | [7] | [10]

CCCC(CCC)C(=O)O
inactive: [1] | [3] | [14] | [4] | [5] | [6] | [15] | [8] | [16] | [17] | [12]

COc1ccccc1-c1cccc(-c2c(O)c3cc(C#N)c(Cl)cc3[nH]c2=O)c1
active: [7] 42.9 µM | [17] 42.9 µM
inactive: [1] | [13] | [14] | [16] | [9] | [10]

Nc1ccc(S(=O)(=O)Nc2ccnn2-c2ccccc2)cc1
inactive: [2] | [13] | [3] | [14] | [4] | [5] | [6] | [18] | [15] | [7] | [9] | [10] | [11] | [12]

CC(C[N+](C)(C)C)OC(N)=O (stereo unspecified)
active: [7] 0.0083 µM
inactive: [2] | [13] | [3] | [4] | [5] | [6] | [15] | [8] | [16] | [10]

Cn1c(=O)c(F)c(Nc2ccc(I)cc2F)c2c(=O)n(C[C@@H](O)CO)cnc21
inactive: [1] | [13]
active: [5] 11.8 nM | [6] 16.6 µM | [7] 3.32 µM | [11] 13.2 µM | [17] 1.87 µM

Cc1ccccc1C(C(=O)NC1CCCC1)N(C(=O)Cn1cnc2ccccc21)c1cccc(F)c1 (stereo unspecified)
inactive: [13] | [5] | [6] | [17]
active: [2] 16.6 µM | [3] 0.0264 µM | [16] 20.9 µM | [11] 20.9 µM | [12] 14.8 µM

OC[C@H](Cc1ccccc1)Nc1nc(Oc2ccc3c(c2)CCC3)nc2c1ncn2Cc1ccc(-c2ccccc2)cc1
inactive: [1] | [13] | [18] | [8]

Nc1nc2[nH]cc(CCc3ccc(C(=O)N[C@@H](CCC(=O)O)C(=O)O)cc3)c2c(=O)[nH]1
active: [3] 0.526 µM | [14] 0.418 µM | [4] 0.469 µM | [6] 0.59 µM | [7] 0.833 µM | [16] 0.743 µM | [9] 9.35 µM | [10] 6.62 µM | [17] 18.7 µM | [12] 20.9 µM
inactive: [2] | [13] | [5] | [11]
